# PubChem BioAssay AID435030 (The Scripps Research Institute Molecular Screening Center, 2010)
# Out of some 330,000 compounds screened, about 940 (0.28%) were called active. The full list was thinned out, with actives kept by preference. A number with no mark means an inactive call. Cut-off read from the data, not from the text of the source: active = inhibition above about 12%; inactive = the rest.
# Assay: reduced growth of AddAB-expressing E. coli cells – absorbance, AddAB inhibitor project, primary screen (AID 435030);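 note: 0% = vehicle wells of infected cells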
# Details: E. coli expressing H. pylori AddAB, at 11.9 µM, active compounds read high
row,Structure (SMILES),inhibition
1,CCOC(=O)c1ccccc1N1C(=O)C2Sc3[nH]c(=O)sc3C(/C=C/c3ccccc3)C2C1=O (configuration not stated),2.63%
2,CCN1/C(=C\c2ccc3ccccc3[n+]2CC)Sc2cc(C)ccc21,13.3% (active)
3,COc1cc(NS(=O)(=O)c2ccc(NC(=O)c3ccc([N+](=O)[O-])cc3)cc2)ncn1,0.95%
4,O=C(Nc1cccc(O)c1)c1ccc(C(=O)c2ccccc2)o1,1.45%
5,COC(=O)N/N=C/c1cn(CCCOc2ccc(C)cc2)c2ccccc12,3.22%
6,COc1ccc(CCN=C2SCC(=O)N2Cc2ccccc2)cc1OC,1.52%
7,O=C(c1[nH]ncc1-c1ccc(Cl)cc1)C1CO1 (configuration not stated),12.5% (active)
8,COc1c(N2CCN(C(=S)Nc3ccccc3F)C(C)C2)c(F)cc2c(=O)c(C(=O)O)cn(C3CC3)c12 (configuration not stated),99.7% (active)
9,O=C(CSc1ccc(-c2ccccn2)nn1)Nc1ccccc1,12.4% (active)
10,Cc1ccc(S(=O)(=O)N2CCN(C(=O)Cn3c(=O)cnc4ccccc43)CC2)c(C)c1,0.34%
11,COc1ccc(NC(=O)C(Br)C(C)C)cc1 (configuration not stated),0.42%
12,COc1ccc(Br)cc1/C=N/Nc1ccc(Cl)c(C(=O)O)c1,1.8%
13,N#Cc1ccc(OCCN2C(=O)NC3(CCSC3)C2=O)cc1 (configuration not stated),-2.01%
14,COC(=O)N/N=C/c1c[n+]([O-])c2ccccc2[n+]1[O-],89.8% (active)
15,OCCNCCOc1ccc(Cl)c(Cl)c1,0.51%
16,Cc1nn(CC#N)c(=O)n1N(C)c1ncc(C(F)(F)F)cc1Cl,-0.77%
17,COc1ccc2cc(CCl)c(Cl)nc2c1,-0.08%
18,O=C(c1nnc(-c2ccc(Cl)cc2)o1)C1CCCC1,0.77%
19,COC(=O)c1oc2ccc(Br)cc2c1NC(C)=O,-2.24%

row,Structure (SMILES),inhibition
1,Cn1nnc2cc(C(=O)NCCC3=CCCCC3)ccc21,0%
2,Cc1cc(OC(C)C(=O)Nc2ccc(S(=O)(=O)Nc3onc(C)c3C)cc2)cc(C)c1Cl (configuration not stated),-1.11%
3,FC(F)(F)c1ccc2nnc(-c3c(Cl)cccc3Cl)n2c1,2.64%
4,Cc1nnc(SCCCCSc2nnc(C)c(=O)[nH]2)[nH]c1=O,-1.42%
5,Cc1cn(C2OC[C@@H](O)[C@@H]2CO)c(=O)[nH]c1=O (some centres not stated),0.5%
6,C=CCOc1cccc(CNCc2cccnc2)c1,4.34%
7,Oc1c(Br)cccc1/C=N/Nc1c(F)c(F)c(F)c(F)c1F,5.1%
8,CCc1noc(C)c1C(=O)NNC(=O)c1ccc(F)cc1,-0.34%
9,CC1CCN(C(=O)Cn2cc(C(=O)c3ccco3)c3ccccc32)CC1,0.41%
10,CC1=C(C(=O)OC2CCCCC2)C(c2cccnc2)n2ncnc2N1 (configuration not stated),0%
11,C=CCNC(=O)c1csc(-c2ccccc2)n1,0.48%
12,CC(NC(=O)COC(=O)C1CCN(S(=O)(=O)c2ccccc2C(F)(F)F)CC1)c1ccccc1 (configuration not stated),0.81%
13,Cc1noc(C)c1C(=O)OC(C)C(=O)Nc1ccc2c(c1)OCO2 (configuration not stated),1.01%
14,CC(C)(C)CC(=O)Nc1nnc(SCC(=O)NCc2cccs2)s1,1.97%
15,CCC(=C/c1sc2ccc3ccccc3c2[n+]1C)/C=C1\Sc2ccc3ccccc3c2N1C,9.85%
16,Cc1nnc(SCC2=C(C(=O)O)N3C(=O)C(NC(=O)Cn4nc(C)c(Cl)c4C)C3SC2)s1 (configuration not stated),-3.23%
17,Cc1ccc(NC(=O)C(C)Sc2nnc(C3CC3)n2C2CC2)cc1S(=O)(=O)N1CCOCC1 (configuration not stated),-0.26%
18,CN(NC(=O)C1CC(=O)N(c2ccccc2)C1)C1=NS(=O)(=O)c2ccccc21 (configuration not stated),1%
